Screens: PubChem BioAssay, several laboratories
Rows were chosen to be rich in hits. Some 2.1% of all compounds tested hit in one or more screens of this group.
PfHsp40 rescue: rescue of PfHsp40-mediated yeast toxicity; S. cerevisiae expressing PfHsp40, growth rescue, ATP luminescence; growth rescue, % at 12.5 µM; 340,000 compounds, 0.68% hits; AID 504582; in the data active means growth rescue above about 28%, passing the limit was not always enough;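 further: yeast W303a lacking pdr1 and pdr3 grown in galactose medium; growth measured after three days at 30 °C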
MazF activator: increases E. coli MazEF RNase cleavage of RNA; 350,000 compounds, 0.32% hits; FAM/BHQ RNA-DNA oligo cleavage fluorescence, 5 h; AID 504720; P0AE70; activation, % at 20 µM; in the data active means activation above about 50%
Target sequence (P0AE70 whole entry, looked up): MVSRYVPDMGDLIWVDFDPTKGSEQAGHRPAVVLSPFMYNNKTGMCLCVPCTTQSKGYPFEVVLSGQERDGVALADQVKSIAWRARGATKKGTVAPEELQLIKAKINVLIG
BJeLR viability: kills HRASV12-expressing BJeLR cells; BJeLR (HRASV12) viability, CellTiter-Glo ATP luminescence, 48 h; inhibition, % (test concentration not listed); 300,000 compounds, 0.17% hits; AID 1554; in the data active means inhibition above about 50%
PrPC TRFRET: inhibitors of human cell surface prion protein PrPC; P04156; TR-FRET read-out; inhibition, % at 13.8 µM; 370,000 compounds, 0.43% hits; in the data active means inhibition above about 24%; further: 0% = median of the test wells and 100% = reference compound wells
DUSP3 inh: blocks human VHR1 dual specificity phosphatase; P51452; recombinant VHR phosphatase, pNPP absorbance; inhibition, % at 13.3 µM; 290,000 compounds, 0.52% hits; in the data active means inhibition above about 50%
Target sequence (P51452 whole entry, looked up): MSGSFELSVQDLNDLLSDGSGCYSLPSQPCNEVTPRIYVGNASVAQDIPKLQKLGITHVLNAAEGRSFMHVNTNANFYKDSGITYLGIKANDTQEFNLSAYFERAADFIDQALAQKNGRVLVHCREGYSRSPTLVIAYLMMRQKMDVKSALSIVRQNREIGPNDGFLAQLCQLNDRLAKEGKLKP
PrP UTR inh: suppresses PrP 5' UTR mRNA reporter expression; cell-based PrP 5' UTR mRNA reporter, plate reader; inhibition, % (no concentration beside the values); 340,000 compounds, 0.35% hits; in the data active means inhibition above about 52%; further: 0 = median of the neutral control wells
Starred values were filed as active, the others as inactive; i = inactive; · = no result given.

SMILES	PfHsp40 rescue	MazF activator	BJeLR viability	PrPC TRFRET	DUSP3 inh	PrP UTR inh
Cc1cc(OCc2cc(C(=O)N(C)C3CCOC3)no2)cc(C)c1Cl (configuration not stated)	-1	4	14	15	-5	-102
COc1cccc(N2C(=NC(=O)C3CCCCC3)SC3CS(=O)(=O)CC32)c1 (configuration not stated)	0	1	-6	2	-2	-20
COc1ccccc1-n1cnc2cc(NCc3cccs3)ccc21	1	-2	60*	24	33	-11
Cc1occc1C(=O)N/N=C/c1ccc(OCc2ccccc2)cc1	0	1	-2	12	-21	-23
Nc1ncnc2c1ncn2[C@@H]1O[C@H](CNC(=O)[C@@H](N)C2CCCCC2)[C@@H](O)[C@H]1O	73*	2	·	-4	·	-3
O=C(CN1c2ccccc2Sc2ccccc21)NNC(=S)Nc1ccc(Cl)cc1	75*	-11	5	-5	6	-18
CCCCOC(=O)/C=C/c1ccc(OC(=O)OC)c(OC(=O)OC)c1	287*	-5	-1	-13	-8	-40
O=Nc1c(O)[nH]c2ccc(Cl)c(Cl)c12	0	3	·	-22	·	24
O=C(CSc1ncnc2ccccc12)Nc1ccc(N2CCOCC2)cc1	·	·	-1	·	32	·
COC(=O)CSc1nc2cc(OC)ccc2cc1C#N	-1	203*	-5	-6	24	-96
CC(=O)c1cccc(NC(=O)CSc2ccc(-c3ccccn3)nn2)c1	-1	-3	-12	-2	19	-4
CCC(C(=O)N1CCN(Cc2ccc3c(c2)OCO3)CC1)n1c(=O)[nH]c2ccccc2c1=O (configuration not stated)	0	7	-4	2	51*	8
COC(=O)C[C@H]1CC[C@@H]2[C@@H](COc3ccc(NS(=O)(=O)c4ccccc4Cl)cc3C(=O)N2C)O1	·	·	·	0	·	·
CC(C)(C)CC(=O)O/N=C(\N)c1ccccn1	72*	7	0	12	18	-34
Cc1csc2nc(CNS(=O)(=O)c3ccc4c(c3)OCCO4)cn12	63*	6	3	-3	16	-15
Cc1nc2c(=O)[nH]c(=S)[nH]c2[nH]c1=O	2	-17	·	-6	·	-8
COc1ccccc1/C=C/c1ccc2cccc(O)c2n1	0	0	10	-12	53*	-50
Cc1ccc(S(=O)(=O)Nc2ccc3c(c2)C(=O)N([C@@H](C)CO)C[C@@H](C)[C@@H](CN(C)CC2CC2)OCCCC[C@@H](C)O3)cc1	·	11	·	1	·	·
CCOC(=O)N1CCN(C(=O)C[C@@H]2C[C@@]3(C(=O)OC)CC(C)(C)CC=C3N(Cc3ccc4c(c3)OCO4)C2=O)CC1	·	·	·	2	·	·
CCCCOc1ccc(Br)cc1/C(C)=N/NC1=NCCN1	1	14	52*	17	18	-40
O=C(c1ccc(F)cc1)C1CCN(CCn2c(=S)[nH]c3ccccc3c2=O)CC1	·	·	10	·	26	·
O=C1OCC2OC(O)C(O)C(O)C2OC(=O)c2cc(O)c(O)c(O)c2-c2c(O)c(O)c3oc(=O)c4c(c(O)c(O)c5oc(=O)c2c3c54)-c2c1cc(O)c(O)c2O (configuration not stated)	·	·	·	·	121*	·
O=c1cc(C(F)(F)F)c2cc3c4c(c2o1)CCCN4CCC3	0	i	4	-3	-12	-12
COc1ccc(NC(=O)COC(=O)c2ccc([N+](=O)[O-])o2)cc1Cl	-1	2	·	-22	6	-33
O=C(NCc1ccc(F)cc1)C1CCCN1C(=O)Nc1ccccc1 (configuration not stated)	-1	-11	10	8	59*	-11
SMILES	PfHsp40 rescue	MazF activator	BJeLR viability	PrPC TRFRET	DUSP3 inh	PrP UTR inh
O=C(NCC(c1cccs1)N1CCOCC1)c1ccccc1NS(=O)(=O)c1cccc([N+](=O)[O-])c1 (configuration not stated)	-1	5	9	-11	56*	-12
O=C(COC(=O)C1CCN(S(=O)(=O)c2cccs2)CC1)c1cc2ccccc2o1	-1	60*	-9	6	-1	-8
COc1ccc(/C=N/Nc2ncc(Br)cn2)c(OC)c1	-1	-5	8	0	88*	-93
COc1ccc(CN(C)C(=O)COC(=O)c2ccc(-c3ccccc3)cc2)c(OC)c1OC	68*	2	·	-4	·	-19
COCc1c(C(C)C)nc(C(C)C)c(/C=C/[C@@H](O)C[C@@H](O)CC(=O)O)c1-c1ccc(F)cc1	·	·	72*	·	·	·
O=c1[nH]ncc2c3ccccc3n(Cc3ccccc3)c12	1	17	2	8	19	1
CC(C)CCNc1nc(-c2ccco2)c2c(c1C#N)CCCC2	0	-9	8	3	59*	-2
Nc1c(N2CCCC2)cc(Cl)c2nonc12	0	7	-4	·	56*	-19
Cc1ccccc1N1C(=O)CC(=O)NC1=O	-1	5	0	2	2	-15
N#C/C(=C\c1ccc(O)c(O)c1)C(=O)c1ccc(O)c(O)c1	-1	-51	·	3	·	-16
CN(C)c1ccc(/C=C2/SC(=O)N(CCN=C3NS(=O)(=O)c4ccccc43)C2=O)cc1	-2	-319	1	-4	13	-48
COc1ccc(CNC(=O)COC(=O)CN2C(=O)COc3ccccc32)cc1	-1	-5	1	-2	·	0
COc1cc(C(=O)O)c2c(c1C)OC(=O)c1c(C)cc(O)c(C=O)c1O2	86*	-7	-5	-4	·	-23
CCOC(=O)C1CCCN(c2nc3ccccc3nc2C(C#N)C(=O)NCc2ccccc2)C1 (configuration not stated)	0	-23	4	-6	6	-11
O=C1c2ccccc2NC(c2ccc([N+](=O)[O-])cc2)N1O (configuration not stated)	37*	5	1	-11	6	-14
O=C(CN(Cc1ccco1)C(=O)c1ccc(N2CCCC2=O)cc1)Nc1ccccc1C(F)(F)F	0	-1	9	2	·	-22
NC(c1csc(Nc2ccccn2)n1)c1ccccc1Cl (configuration not stated)	·	·	·	8	·	·
CC/C(=N/NC(=O)c1ccccc1O)c1c(C)[nH]n(-c2ccccc2)c1=O	399*	-4	4	4	·	-13
Cc1cc(OCC(=O)NCc2ccncc2)c2c3c(c(=O)oc2c1)CCC3	1	22	-6	-3	6	-12
CCCCn1c(NC(=O)c2ccc(Br)o2)c(C(=O)OCC)c2nc3ccccc3nc21	-1	80*	·	-1	39	-17
Cc1ccc(C(=O)c2sc3nsc(C)c3c2N)cc1	0	62*	2	-8	12	-58
Oc1c(Br)cc(Br)c2cccnc12	148*	-17	·	-10	·	-13
